In the library only some 2.1% were active in any assay of this set; here they are far more common.
ClpP mod: qHTS Assay for Activators of ClpP; ATP-dependent Clp protease proteolytic subunit (Bacillus subtilis (strain 168)), P80244; purified B. subtilis ClpP, FRET peptide cleavage, 20 min; Potency, µM (top dose mostly 57.5 µM), for inactives: at the top dose activity change, negative = active; actives 1.9% (n = 340,000); AID 651965, 2013; active = well fitted falling curve with a large enough effect; inconclusive = small, poorly fitted or top-dose-only effect; inactive = no such curve, though single readings can be large or run the other way; also: potency is read from the fitted curve at half-maximal effect; the source files actives as falling curves though it sought activators and does not explain the sign; nearly all actives have a fitted effect of over 65% in size
Target sequence (P80244 whole entry, looked up): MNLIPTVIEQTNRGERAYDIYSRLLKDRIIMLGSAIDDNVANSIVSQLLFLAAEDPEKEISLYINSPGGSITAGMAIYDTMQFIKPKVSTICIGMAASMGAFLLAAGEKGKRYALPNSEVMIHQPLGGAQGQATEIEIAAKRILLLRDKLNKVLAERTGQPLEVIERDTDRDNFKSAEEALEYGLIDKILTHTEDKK
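Buffer: 100 mM Tris/HCl pH8, 100 mM KCl, 0.05% low protease BSA, 2.5% glycerol, 0.01% Tween-20. ClpP 10 microg/mL final; 20 min RT; delta FRET normalized to ADEP and DMSO controls.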
uPA generation: qHTS for Inhibitors of Cell Surface uPA Generation; cell surface uPA generation assay, qHTS; actives 0.31% (n = 330,000); AID 540303, 2011; Potency, µM (highest dose often 38.3 µM), for the others: at the top dose activity change, negative = inhibition, usual class: inhibitors; active = well fitted inhibition curve with a large enough effect; inconclusive = small, poorly fitted or top-dose-only effect; inactive = no such curve, though single readings can be large or run the other way; tested in mouse RAW 264.7 cells; also: potency is read from the fitted curve at half-maximal effect; % is scaled to controls: 0 for no effect and ±100 for the full control effect; nearly all actives have a fitted effect of over 55% in size
B2AR arrestin: qHTS assay of beta-arrestin-biased ligands of beta2-adrenergic receptor. Beta-2 adrenergic receptor (Homo sapiens), P07550. beta-arrestin recruitment to beta2AR, cell-based reporter. Potency, µM (series often up to 46.1 µM), for the others: at the top dose activation, actives largely listed as activators. actives 0.02% (n = 330,000). AID 492947, 2010;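 also: potency is read from the fitted curve at half-maximal effect; 0% = DMSO controls and full agonism = EC100 isoproterenol or metaproterenol; nearly all actives have a fitted effect of over 65% in size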
Target sequence (P07550 whole entry, looked up): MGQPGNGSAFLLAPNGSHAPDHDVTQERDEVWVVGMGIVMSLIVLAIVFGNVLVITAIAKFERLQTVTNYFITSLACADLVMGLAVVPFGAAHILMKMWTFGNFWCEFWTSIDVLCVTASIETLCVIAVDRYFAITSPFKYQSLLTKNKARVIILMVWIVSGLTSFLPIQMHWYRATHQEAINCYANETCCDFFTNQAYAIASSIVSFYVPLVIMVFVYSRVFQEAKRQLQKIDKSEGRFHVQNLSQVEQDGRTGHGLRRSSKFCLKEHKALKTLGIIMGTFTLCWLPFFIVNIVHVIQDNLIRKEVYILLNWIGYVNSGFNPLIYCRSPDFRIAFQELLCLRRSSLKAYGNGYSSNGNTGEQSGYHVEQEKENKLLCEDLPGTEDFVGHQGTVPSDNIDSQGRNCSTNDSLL
Mito fusion act: qHTS Assay for Small Molecule Inhibitors of Mitochondrial Division or Activators of Mitochondrial Fusion; S. cerevisiae fusion-defective mutant growth rescue, CellTiterGlo 48 h; Potency, µM (highest dose often 46.1 µM), for inactives: top-dose growth rescue (activation), most hits filed as activators; actives 0.23% (n = 320,000); AID 485298, 2010; also: potency is read from the fitted curve at half-maximal effect; % of control where 0% means no effect; nearly all actives have a fitted effect of over 45% in size
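Yeast fusion mutant, YPEG (non-fermentable carbon), compound, 48 h at 37C non-permissive; CellTiterGlo added, 10 min RT, luminescence read. Rescued growth = division inhibition.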
p53 reactivation: qHTS assay for re-activators of p53 using a Luc reporter; H1299 p53-A138V BP100-luciferase reporter, luminescence, 24 h; Potency, µM (titrated, usually from 92.2 µM), for the others: top-dose activity change, positive = activation, hits mostly activators; actives 0.063% (n = 320,000); AID 504706, 2011; also: potency is read from the fitted curve at half-maximal effect; % of control where 0% means no effect; nearly all actives have a fitted effect of over 45% in size
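p53-null H1299 cells stably carrying temperature-sensitive p53-A138V and a BP100-luciferase reporter were pinned with compounds (4-point, 1:5 series) and held 24 hrs at 37 deg C. Luminescence was read 10 min after detection reagent.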
Giardia kill: Small Molecules that selectively kill Giardia lamblia: qHTS; Giardia lamblia trophozoite viability; activity change, % at 7.66 µM, hits read low; actives 0.15% (n = 340,000); AID 540267, 2011; in the data active = activity change below about -80%; inconclusive = between about -30% and that limit;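 also: parasites exposed to compound for two days anaerobically before the ATP read; % is scaled to controls: 0 for no effect and ±100 for the full control effect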
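Compounds were tested on trophozoites seeded at 100 cells/well and held 48 hrs at 37 deg C anaerobically. An ATP-based luminescent kit measured the remaining live cells.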
The depositor's hits bear a star; ? = inconclusive; . = no result given; ! = not confirmed by another sample. Unless noted, calls follow the shape of the dose curve; as a rule, active = well fitted curve in the direction sought with a large enough effect; inconclusive = small, poorly fitted or top-dose-only effect, or another doubt; inactive = no such curve, though single readings can be large; an effect the other way counts as inactive or inconclusive.

SMILES	ClpP mod	uPA generation	B2AR arrestin	Mito fusion act	p53 reactivation	Giardia kill
O=C(O)c1cc(N2C(=O)CCC2=O)ccc1NCc1cccnc1	3%	5%	-1%	0%	4%	-9
S=C(NN=Cc1ccccn1)N(Cc1ccccn1)Cc1ccccn1	22µM*	-8%	.	.	.	-11
COc1ccc(N2CC(NC(=O)C(=O)c3c[nH]c4ccccc34)CC2=O)cc1 (configuration not stated)	1%	.	.	.	.	.
CC(C#N)(NC(=O)COC(=O)c1ccccc1NCCO)C1CC1 (configuration not stated)	25µM*	0%	0%	8%	3%	-10
O=C(NN1C(=O)NC2(CCCCC2)C1=O)c1ccc(-c2ccc(Cl)cc2)o1	6.3µM*	-6%	-2%	-2%	-14%	-4
CCC(NC(=O)c1ccccc1O)c1ccccc1 (configuration not stated)	32µM*	.	-2%	?	8%	-10
CCN1CCN(Cc2c(O)ccc3c(=O)c(-c4ccc(OC)c(OC)c4)c(C)oc23)CC1	28µM*	-2%	0%	1%	-1%	-5
Cc1cc2ccccn2c1C(=O)c1cccc([N+](=O)[O-])c1	.	1%	0%	-6%	7%	5
O=C(NCc1ccccc1)c1ccc(-c2ccc(F)cc2)o1	28µM*	.	0%	20%	8%	-4
CCN(CC)c1ccc(-c2nnc(SCC(=O)NCc3ccco3)n2C)cc1	-1%	.	.	.	.	.
O=C(Nc1nc2cc3c(cc2s1)OCO3)C1=COCCO1	-5%	2µM*	-1%	1%	7%	?
CCOc1ccccc1N(C)S(=O)(=O)c1ccc2[nH]cc(C(=O)N(CCOC)CCOC)c(=O)c2c1	.	2%	-1%	-1%	1%	-1
CCC(=O)Nc1nnc(-c2ccncc2)s1	16µM*	.	-1%	-1%	-6%	12
O=C(CSc1nc(-c2ccccc2)cc(C(F)(F)F)n1)NCc1cccs1	3%	-2%	0%	3%	-10%	-13
COc1cc2c(c(O)c1OC)-c1c(cc(OC)c(OC)c1OC)C[C@@H](C)[C@@H](C)C2	1%	-21%	-1%	?	-1%	-6
CC(=O)c1ccc(NC(=O)CCc2c(C)nn(-c3ccc4nncn4n3)c2C)cc1	-2%	.	.	.	.	.
Cc1c(-c2nsc(NC(=O)c3ccc(Cl)cc3)n2)nnn1-c1ccc(C(C)C)cc1	25µM*	.	.	.	.	.
CCOC(=O)c1cc2c(=O)n3ccccc3nc2n(Cc2ccco2)c1=NC(=O)c1c(F)cccc1Cl	4%	.	.	.	.	.
CCOC(=O)N/N=C\c1ccc([N+](=O)[O-])o1	0%	-26%	-1%	-12%	4%	-95*
CCOC(=O)c1c(NC(=O)c2ccccc2Cl)sc2c1CCc1ccccc1-2	.	1%	0%	11µM*	-2%	0
COc1cccc(CN2CCC(C(=O)N3CCN(Cc4ccc5c(c4)OCO5)CC3)CC2)c1OC	18µM*	-5%	0%	3%	9%	6
COc1ccc(CNC(=O)C2CCCN(S(=O)(=O)N3CC(C)CC(C)C3)C2)c(OC)c1 (configuration not stated)	-2%	1%	0%	11µM*	-4%	?
CCCCc1ccc(S(=O)(=O)Nc2ccc(C)c(NS(C)(=O)=O)c2)cc1	1%	6%	0%	8%	-1%	-15
Cc1cc(=O)oc2cc(OCC(=O)Nc3cccc(S(=O)(=O)N(C)C)c3)ccc12	-13%	-2%	-1%	-4%	7%	13
O=C(O)CSc1nc(-c2ccc(Cl)cc2)nc2c1oc1ccccc12	-10%	-3%	0%	8.9µM*	8%	17
SMILES	ClpP mod	uPA generation	B2AR arrestin	Mito fusion act	p53 reactivation	Giardia kill
COc1ccccc1-c1sc2ccccc2c1-c1ccc(OCCN2CCOCC2)cc1	-24%	-5%	0%	.	-5%	3
CC(=O)N1CCN(C(=O)CN2C(=O)NC(C)(c3ccc4ccccc4c3)C2=O)CC1 (configuration not stated)	-2%	2%	0%	1%	0%	-8
Cc1ccc(S(=O)(=O)/N=C(/c2ccc(F)cc2)N2CCCCC2)cc1	32µM*	15%	-1%	3%	-5%	-8
CCOC(=O)c1sc2nc(N3CCCC3)c3c(c2c1N)CC(C)(C)OC3	32µM*	-1%	-1%	0%	-6%	18
CC(OC(=O)c1ccccc1OCC(=O)Nc1ccc(Br)cc1)C(=O)NC1CCCC1 (configuration not stated)	-4%	.	.	.	.	.
O=C(C1CCC1)N1CCc2cc(S(=O)(=O)NCCc3ccccc3)ccc21	-1%	.	.	.	.	.
CCOc1ccc(-c2nc(CSCC(=O)NCCCN3CCCC3=O)c(C)o2)cc1	4%	2%	0%	1%	-7%	-1
CC1CCCCC1NC(=O)COC(=O)COc1ccccc1F (configuration not stated)	28µM*	5%	0%	.	4%	8
Cc1oc2c(CN3CCOCC3)c(O)ccc2c(=O)c1-c1ccc(Br)cc1	14µM*	2%	0%	7%	5%	1
Cc1cc(C)n2c(Nc3cccc(C(F)(F)F)c3)c(-c3ccsc3)nc2n1	-7%	.	.	.	.	.
COc1ccc(-n2nc3cc(C)c(NC(=S)NC(=O)c4ccccc4C)cc3n2)cc1	217%	.	4%	-2%	?	-7
COCC(C)NC(=O)c1ccccc1OC(C)=O (configuration not stated)	25µM*	3%	0%	-5%	7%	4
COc1ccc(S(=O)(=O)NNC(=O)c2cc3c4ccccc4n(C)c3s2)cc1	35µM*	-9%	-1%	0%	-9%	3
CC(C)(C)N1C(=O)c2ccccc2NC(=O)C1C(=O)NCc1ccco1 (configuration not stated)	-5%	.	.	.	.	.
COc1cccc2sc(Nc3nc4ccc(NC(C)=O)cc4s3)nc12	1.1µM*	-17%	0%	-2%	?	-4
CCOc1ccc(Nc2sc(C(=O)c3ccc4c(c3)OCO4)c(N)c2S(=O)(=O)c2ccc(C)cc2)cc1	-3%	.	.	.	.	.
O=c1c(Br)c(Br)cnn1-c1ccccc1	.	2%	-1%	-10%	-10%	-8
O=C1CN(C(=O)c2ccc(S(=O)(=O)N3CCCC3)cc2)C(c2ccc(F)cc2)c2cc(Br)ccc2N1 (configuration not stated)	-3%	.	.	.	.	.
CCCCc1ccc(-n2nc3cc(Cl)c(NC(=O)c4ccc(OC)cc4)cc3n2)cc1	0%	.	.	.	.	.
O=C(/C=C/c1ccc(Cl)cc1Cl)Nc1cccc(S(=O)(=O)NC2=NCCC2)c1	-4%	4.5µM*	0%	-5%	-8%	?

Assay outcomes (PubChem BioAssay)
